Holding throughout (assay): NCI-60 one-dose screen, 48 h (100 = growth as untreated, 0 = no growth, -100 = all killed)
The subject of test [1] is NCI-H226 lung. The conditions noted are these: 10 µM.
For test [2], the system named is HOP-62 NSCLC. As to conditions: 10 µM unless noted.
Test [3] relates to NCI-H460 lung. The conditions noted are these: 10 µM unless noted.
For test [4], the system named is HOP-92 NSCLC. The conditions noted are these: 10 µM unless noted.
The subject of test [5] is NCI-H522 lung. As to conditions: 10 µM.
The test system of test [6] is A549/ATCC NSCLC. As to conditions: 10 µM unless noted.
Test [7] relates to 786-0 renal. The conditions noted are these: 10 µM unless noted.
Test [8] deals with COLO 205 colon. As to conditions: 10 µM unless noted.
The test system of test [9] is NCI-H322M lung. As to conditions: 10 µM unless noted.

This is part of a sample that, as a whole, favours compounds with a hit. Of some 83,000 tested, about 20% had one in any assay.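 How to read the values: 0–100, growth inhibition (40 = 60% inhibited); 0, no net growth; -100 to 0, cell death (-40 = 40% of starting cells died; -100 = all dead).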 Values without a mark were called inactive. Activity calls are given as the source filed them. The calls were made as follows: active = growth percent below 10; inactive = the rest.

`Cn1c(=O)c(S(=O)(=O)c2ccccc2)cc2ccc3c(cnn3-c3ccc(Cl)cc3)c21`: the growth is 55.6% in [1]; 87.3% in test [2]; 80.7% in test [3]; 39.8% in [4]; -18.9% (active) in test [5]; 65.5% in [6]. Further, the growth was 51.3% in [7] and 100% in test [8].

In the case of `NC(=O)c1cc(I)ccc1NC(=O)COc1ccc(Cl)cc1Cl`, the growth in test [1] was 103%; in test [2], 87.2%; in test [3] it was 103%; in test [5], 75.7%; in test [6] it was 90.4%; in test [7], 89.9%. Besides, the growth in [8] is 101%.

Consider `Cc1nc2cc(Nc3nc(Nc4ccc(F)cc4)nc(-c4ccc(Cl)cc4)n3)ccc2n1Cc1ccccc1`, for which the growth in test [9] is 94%; in test [2], 80.6%; in test [3], 71.1%; in test [4] it was 35.1%; in test [5] it was 82.8%; in test [6] it was 57.4%. The growth in [7] is 91%; in [8], 61.8%.

On to `COC(=O)c1ccc(C(=O)Nc2ccccc2N)cc1`, for which the growth in test [1] is 73.9%; in test [2] it was 95%; in [3] it was 63.3%; in test [6], 94.7%; in [7], 80.8%; in test [8] it was 106%.

In the case of `O=C(Nc1ccc(F)cc1)c1ccc(C(=O)Nc2ccc(F)cc2)cc1`, the growth in test [1] was 99.5%; in test [3], 105%; in [4], 105%; in test [5] it was 111%; in test [6], 98.9%; in [7], 98.8%. Moreover, the growth in [8] is 114%.

Take `Cc1cc[n+](CCc2ccccc2)cc1`: the growth is 102% in [1] and 89.4% in test [6].

Take `ONc1nc(NO)c2[nH]cnc2n1`: the growth in test [1] was 82.8%; in test [2] it was 83.9%; in test [3], 86.7%; in test [4], 80.8%; in test [5], 97%; in [6] it was 101%. In addition, the growth in [7] was 86.9%; in test [8] it was 112%.

For `CCCCCCCCCCCCCCCC[N+]1(C)CCOCC1`, the growth in test [1] was 48.4%; in test [3], 4.21% (active); in [4], -15.3% (active); in [5], -24.8% (active); in [6] it was 24.3%; in [7] it was 5.35% (active). Besides, in test [8], the growth was -92.3% (active).

Turning to `O=C(COc1cccc(/C=C2\COc3ccccc3C2=O)c1)c1ccccc1`, the growth in test [9] is 95.3%; in test [2], 98%; in test [3], 104%; in [4], 91.5%; in test [5], -41.9% (active); in test [6] it was 89.2%. In addition, the growth in [7] was 88.8%; in test [8], 102%.

For the molecule `C=C(C)CCCC(C)CC#N` (stereo unspecified), the growth is 99.4% in test [1]; 90.7% in [2]; 107% in [3]; 95.1% in [4]; 90.3% in test [5]; 99.9% in test [6]. The growth in test [7] was 97.3%; in test [8], 106%.

Take `Cc1nc(NN)c([N+](=O)[O-])c(NN)n1`: the growth in test [9] was 110%; in test [2], 110%; in test [3], 103%; in [4], 102%; in [5] it was 108%; in test [6] it was 100%. For the same molecule, the results for the growth in [7] and in test [8] were 104% and 118%, respectively.

Turning to `O=C1C(Br)=C(c2ccccc2)C(=O)C(Br)=C1c1ccccc1`, the growth in [1] is 95.1%; in test [2], 111%; in [3] it was 99.5%; in test [4], 92.1%; in [6], 87.6%; in test [7] it was 95.7%. Besides, the growth in test [8] is 90.9%.

As for `Nc1nc(N)c(N=Nc2c(Br)cc(S(N)(=O)=O)cc2Br)c(N)n1`, the growth in test [1] is 91.9%; in [2], 103%; in [3], 105%; in test [4], 85%; in test [5] it was 97.9%; in test [6], 97.4%. Also, the growth is 106% in test [7] and 104% in test [8].

For the molecule `CSc1ccc(OC(C)=O)cc1C`, the growth was 98.3% in test [1]; 79.4% in [2]; 104% in [3]; 105% in test [5]; 101% in [6]; 98.1% in test [7]. The growth in [8] was 104%.

On to `CCCCCCCCCCCCSC1=CC(=O)C=CC1=O`, for which the growth in [1] was 91.5%; in test [2], 82.2%; in [3], 105%; in test [5] it was -81.2% (active); in [6] it was 92.3%; in [7], 98.7%. Moreover, in [8], the growth was 107%.

For the origin of these results see PubChem BioAssay (NCI).
